For this experiment, the system named is DRIVER-selected RNA biosensor (aptazyme) pool. Briefly: maximum fold change of ribozyme cleavage across biosensor pool versus no-compound control; higher = stronger biosensor response (ligand inhibits cleavage). To be noted: 10 µM. The method in brief:
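CleaveSeq on a pool of 1,730 array-resynthesized ribozyme biosensors, T7-transcribed at 37°C for 15–30 min with 9 mM rNTPs and one compound at 10 µM (added from 10x DMSO stock), then reverse-transcribed at 50°C. Cleaved and uncleaved products were PCR-barcoded and counted by Illumina sequencing. Fold change of cleavage is the ratio of cleaved:uncleaved read fractions against a no-compound condition, corrected with reference sequences; the value is the maximum over all biosensors.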
`COCCNC(=S)NCc1ccc2[nH]c(C)cc2c1` came in with a maximum fold change of 2.32.
With `Cc1cc(C)cc(-n2c(C)cc(/C=C3\C(=N)N4N=C(N5CCOCC5)SC4=NC3=O)c2C)c1`, the maximum fold change turned out to be 4.19.
To `CCOC(=O)c1cnc2c(C)c(Cl)ccc2c1NCc1ccco1` belongs 6.11; to `O=c1oc2cc(O)ccc2c2ccccc12`, 2.57.
To `O=C(NCC(=O)N1CCOCC1)c1ccccc1` belongs 1.78.
The molecule `Cc1cc2c(c(=O)n1CCN(C)C)C(c1cccc(Br)c1)C(C#N)=C(N)O2` (stereo not drawn) gave a maximum fold change of 2.39.
Molecule `Cc1ccc(CNCc2c(C(=O)O)c(C)n(Cc3ccccc3C)c2C)o1` came in with a maximum fold change of 3.25.
Molecule `Cc1ccc(S(=O)(=O)NC(CC(=O)O)c2cccs2)cc1` (stereo not drawn) returned a maximum fold change of 2.72.
In turn, `CC(C)CN(CC(C)C)c1nnc(NC(=O)NCc2ccco2)s1` yielded a maximum fold change of 2.36.
To `CCOc1cc2c(cc1OCC)C1C(C(=O)N(CC)Cc3ccccc3)c3ccccc3C(=O)N1CC2` (stereo not drawn) belongs 3.54; to `COCCNC(=O)/C(C#N)=C/c1c(Oc2ccccc2Cl)nc2ccccn2c1=O`, 2.74; to `Cc1c(CNC(C)CCc2ccccc2)c(C(=O)O)c(C)n1Cc1cccc(Cl)c1` (stereo not drawn), 4.02.
Turning to `CN(C)CCNC(=O)CCn1c(=O)c2cccn2c2cccnc21`, the maximum fold change came to 3.34.
The molecule `COc1cc(CNc2ncc(-c3ccccc3)n2C)cc(OC)c1OC` displayed a maximum fold change of 1.75.
For the molecule `O=c1cc(-c2ccccc2)[nH]c2nc(C(F)(F)F)nn12`, the maximum fold change turned out to be 3.78.
In turn, `C=Cc1ccc(Cn2c(C(=O)O)c(CNCC3CCCO3)c3ccc(C)cc32)cc1` (stereo not drawn) displayed a maximum fold change of 2.75.
`Cc1c(C(=O)NCc2ccccc2Cl)oc2c1-c1[nH]ncc1CC2`: the maximum fold change was 2.79.
As to `O=C(NCc1ccc2c(c1)OCO2)c1cc(-c2ccc(Cl)cc2)n[nH]1`, the maximum fold change amounted to 3.13.

For the origin of these results see the supplement of paper PMC9477273.
